Results: PubChem BioAssay (Tox21)
Values joined by “and” are separate entries in the source; they are usually repeats but may differ in a detail not shown here. Identical values can stand only once. A number with no mark means an inactive call. Results filed as inconclusive are left out. Where a call stands in place of a potency, no number is given. Active and inactive are the calls of the source. Unless noted, calls follow the shape of the dose curve; as a rule, active = well fitted curve in the direction sought with a large enough effect in the repeat runs; inconclusive = weak or mixed curves; inactive = no such curve, though single readings can be large; an effect the other way counts as inactive or inconclusive.

Key:
[1] = qHTS assay for small molecule agonists of the p53 signaling pathway (AID 651631; calls by dose curve; also: nearly all actives have a fitted effect of over 15% in size; also: potency is read from the fitted curve at half-maximal effect)
Summary of the method: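 HCT-116 p53RE-bla reporter line, 16 h compound treatment at 37 °C, then fluorescence after 2 h with B/G FRET substrate.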

[2] = qHTS assay for small molecules that induce genotoxicity in human embryonic kidney cells expressing luciferase-tagged ATAD5 (AID 651632); also: nearly all actives have a fitted effect of over 15% in size; also: potency is read from the fitted curve at half-maximal effect
Summary of the method: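 Reporter cells (HEK293T) express luciferase-tagged ATAD5, a protein that accumulates after DNA damage. Treat 16 hr at 37C/5% CO2, add Amplite, wait 30 min at RT, and read luminescence.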

[3] = qHTS assay for small molecule agonists of the p53 signaling pathway - cell viability (AID 651633; calls by dose curve; also: nearly all actives have a fitted effect of over 30% in size; also: potency is read from the fitted curve at half-maximal effect)
Summary of the method: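 Viability counter-read: CellTiter-Glo luminescence (30 min, room temperature) in the same p53RE-bla plates. These plates had been exposed to compounds for 16 h at 37 C.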

[4] = qHTS assay for small molecules that induce genotoxicity in human embryonic kidney cells expressing luciferase-tagged ATAD5 - cell viability (AID 651634; calls by dose curve; also: nearly all actives have a fitted effect of over 25% in size; also: potency is read from the fitted curve at half-maximal effect)
Summary of the method: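 Seeding of 2,000 HEK293T ATAD5-luciferase cells per well preceded pin-tool compound transfer. Plates sat 15.5 hr at 37C under 5% CO2, then fluorescence was read after 30 min with CellTiter-Fluor.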

[5] = qHTS assay for small molecule disruptors of the mitochondrial membrane potential - cell viability (AID 720634; calls by dose curve; also: nearly all actives have a fitted effect of over 20% in size; also: potency is read from the fitted curve at half-maximal effect)
Summary of the method: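 Measuring cytotoxicity alongside mitochondrial potential, the screen quantified ATP by luminescence in HepG2 cells after 1 hr compound incubation and a 30 min room-temperature CellTiter-Glo step.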

[6] = qHTS assay to test for compound auto fluorescence at 590 nm (red) in HepG2 cells (AID 720674); also: potency is read from the fitted curve at half-maximal effect
Summary of the method: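 We screened compounds on adherent HepG2 cells, incubating them for an hour at 37 C in 5% CO2 before reading emission at 590 nm under 540 nm excitation; values reflect equivalence to Rose Bengal sodium fluorescence.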

[7] = qHTS assay to test for compound auto fluorescence at 535 nm (green) in HepG2 cells (AID 720675)
[8] = qHTS assay to test for compound auto fluorescence at 460 nm (blue) in HEK293 cells (AID 720678); also: potency is read from the fitted curve at half-maximal effect
Summary of the method: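 Auto fluorescence in the blue band was quantified as triamterene equivalency. HEK293 cells were seeded at 2,000/well, dosed after a 4-5 hr attachment, and kept overnight at 37C before the 405/460 nm reading.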

[9] = qHTS assay to test for compound auto fluorescence at 590 nm (red) in HEK293 cells (AID 720679); also: potency is read from the fitted curve at half-maximal effect
Summary of the method: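 Autofluorescence equivalency to Rose Bengal sodium, 540/590nm, in HEK293 cells exposed overnight to 23 nL compound per well.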

[10] = qHTS assay for small molecule disruptors of the mitochondrial membrane potential (AID 720635); also: potency is read from the fitted curve at half-maximal effect
Summary of the method: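 Mitochondrial membrane potential tracked with Mito-MPS dye, red aggregates (ex 540/em 590 nm) against green monomers (ex 490/em 535 nm). Compound treatment 1 hr at 37C, dye 30 min in HepG2.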
Tags tell the direction and shape of the fitted curve or compound fluorescence and quenching.

| Compound | Potency [1] | Potency [2] | Potency [3] | Potency [4] | Potency [5] | Potency [6] | Potency [7] | Potency [8] | Potency [9] | Potency [10] | fluorescence, relative to Rose Bengal [6] | fluorescence, % of fluorescein control [7] | fluorescence, % of triamterene [8] | fluorescence, % of fluorescent control [9] |
| --- | --- | --- | --- | --- | --- | --- | --- | --- | --- | --- | --- | --- | --- | --- |
| CCN1/C(=C/C=C/c2sc3ccccc3[n+]2CC)Sc2ccccc21 | 15 µM (active) | inactive | 16.8 µM (active) | 10.6 µM (active) | inactive | 12.6 µM (active) | inactive | inactive | 11.2 µM [fluorescent] (active) |  |  |  |  |  |
| CC(=O)S[C@@H]1CC2=CC(=O)CC[C@]2(C)[C@H]2CC[C@@]3(C)[C@@H](CC[C@@]34CCC(=O)O4)[C@H]12 | 17.2 µM (active) | inactive | inactive | inactive | inactive | inactive | inactive | inactive | inactive |  |  |  |  |  |
| NC(=O)CC[C@@H]1NC(=O)[C@H](Cc2ccccc2)NC(=O)[C@H](Cc2ccc(O)cc2)NC(=O)CCSSC[C@@H](C(=O)N2CCC[C@H]2C(=O)N[C@@H](CCCN=C(N)N)C(=O)NCC(N)=O)NC(=O)[C@H](CC(N)=O)NC1=O | inactive | inactive | inactive | inactive | inactive | inactive | inactive | inactive | inactive | inactive |  |  |  |  |
| ON=C1CCCC1 | inactive | inactive | inactive | inactive | inactive | inactive | inactive | inactive | inactive | inactive |  |  |  |  |
| Clc1ccc2nsnc2c1NC1=NCCN1 | inactive | inactive | inactive | inactive | inactive | inactive | inactive | inactive | inactive | inactive |  |  |  |  |
| CC(C)=CCOc1ccc(/C=C/C(=O)c2ccc(OCC=C(C)C)cc2OCC(=O)O)cc1 | 13.3 µM (active) | inactive | 10.6 µM (active) | inactive | inactive | inactive | inactive | inactive | inactive | 23.7 µM (active) |  |  |  |  |
| CC(=O)OCC(C)OC(C)=O (configuration not stated) | inactive | inactive | inactive | inactive | inactive | inactive | inactive | inactive | inactive |  |  |  |  |  |
| CCOC(=O)/C=C(C)/C=C/C=C(C)/C=C/c1c(C)cc(OC)c(C)c1C | 21.1 µM (active) | inactive | inactive | inactive | inactive | inactive | inactive | inactive | inactive |  |  |  |  |  |
| c1ccc(CSCc2ccccc2)cc1 | inactive | inactive | inactive | inactive | inactive | inactive | inactive | inactive | inactive | 43.1 µM (active) |  |  |  |  |
| C=C(C)C(=O)OCC[N+](C)(C)C | inactive | inactive | inactive | inactive | inactive | inactive | inactive | inactive | inactive |  |  |  |  |  |
| NNC(=O)c1cccc(C(=O)NN)c1 | inactive | inactive | inactive | inactive | inactive | inactive | inactive | inactive | inactive |  |  |  |  |  |
| Cc1cccc(S(=O)(=O)O)c1C | inactive | inactive | inactive | inactive | inactive | inactive | inactive | inactive | inactive |  |  |  |  |  |
| CCCCCOC(=O)CCCC | inactive | inactive | inactive | inactive | inactive | inactive | inactive | inactive | inactive | inactive |  |  |  |  |
| O=c1[nH]cnc2nc[nH]c12 | inactive | inactive | inactive | inactive | inactive | inactive | inactive | inactive | inactive | inactive |  |  |  |  |
| C/C=C(\C)C(=O)OCc1ccccc1 | inactive | inactive | inactive | inactive | inactive | inactive | inactive | inactive | inactive |  |  |  |  |  |
| N/C(=N\N=C\c1ccc(Cl)cc1)N/N=C/c1ccc(Cl)cc1 | 26.6 µM (active) | inactive | 26.6 µM (active) | inactive | inactive | inactive | inactive | inactive | inactive |  |  |  |  |  |
| O=C1c2ccccc2Cc2ccccc21 | inactive | inactive | inactive | inactive | inactive | inactive | inactive | inactive | inactive | 12.3 µM (active) |  |  |  |  |
| CC(C)(C)C(=O)OCOC(=O)[C@@H]1N2C(=O)[C@@H](NC(=O)[C@H](N)c3ccccc3)[C@H]2SC1(C)C | inactive | inactive | inactive | inactive | inactive |  |  |  |  | inactive | 0.612% [at 18.6 µM] | -0.113% [at 18.6 µM] | 0.0033% [at 18.6 µM] | 0.201% [at 18.6 µM] |
| Oc1cccc2cc3cccc(O)c3c(O)c12 | inactive | inactive | inactive | inactive | inactive | inactive | inactive | inactive | inactive |  |  |  |  |  |

| Compound | Potency [1] | Potency [2] | Potency [3] | Potency [4] | Potency [5] | Potency [6] | Potency [7] | Potency [8] | Potency [9] | Potency [10] | fluorescence, relative to Rose Bengal [6] | fluorescence, % of fluorescein control [7] | fluorescence, % of triamterene [8] | fluorescence, % of fluorescent control [9] |
| --- | --- | --- | --- | --- | --- | --- | --- | --- | --- | --- | --- | --- | --- | --- |
| Cc1c(C)c2c(c(C)c1O)CCC(C)(COc1ccc(CC3SC(=O)NC3=O)cc1)O2 (configuration not stated) | 29.8 µM (active) and 54.5 µM (active) | inactive | 29.8 µM (active) and 61.1 µM (active) | inactive | inactive | inactive | inactive | inactive | inactive | 9.44 µM (active) and 10.9 µM (active) |  |  |  |  |
| COc1ccc(-c2ccc3cc(C(=O)O)ccc3c2)cc1C12CC3CC(CC(C3)C1)C2 | 2.37 µM (active) | inactive | 3.76 µM (active) | inactive | inactive | inactive | inactive | inactive | inactive |  |  |  |  |  |
| Cc1[nH]cnc1C[C@H]1CCc2c(C)c3ccccc3n2C1=O | inactive | inactive | inactive | inactive | inactive | inactive | inactive | inactive | inactive |  |  |  |  |  |
| COC(=O)C1=C(C)NC(C)=C(C(=O)OCC(C)C)C1c1ccccc1[N+](=O)[O-] (configuration not stated) | 26.6 µM (active) | inactive | inactive | 29.8 µM (active) and 48.6 µM (active) | inactive | inactive | inactive | inactive | inactive | 11.9 µM (active) and 43.3 µM (active) |  |  |  |  |
| CS(=O)(=O)CCNCc1ccc(-c2ccc3ncnc(Nc4ccc(OCc5cccc(F)c5)c(Cl)c4)c3c2)o1 | inactive | inactive | inactive | inactive | inactive | inactive | inactive | inactive | inactive | inactive |  |  |  |  |
| CCCCCCCCn1sc(Cl)c(Cl)c1=O | 17.2 µM (active) | inactive | 30.6 µM (active) | 19.3 µM (active) | 27.3 µM (active) | inactive | inactive | inactive | inactive |  |  |  |  |  |
| CN1CCN(CCC(=O)N2c3ccccc3Sc3ccc(C(F)(F)F)cc32)CC1 | inactive | inactive | inactive | inactive | inactive | inactive | inactive | inactive | inactive |  |  |  |  |  |
| C[C@@H]1C[C@H]2[C@@H]3CCC4=CC(=O)C=C[C@]4(C)[C@@]3(Cl)[C@@H](O)C[C@]2(C)[C@@]1(OC(=O)c1ccco1)C(=O)CCl | inactive | inactive | inactive | inactive | inactive |  |  |  |  | 11.4 µM (active) | -0.134% [at 18.6 µM] | 0.0009% [at 18.6 µM] | 0.0948% [at 18.6 µM] | 0.225% [at 18.6 µM] |
| O=C(O)c1c(Cl)cccc1Cl | inactive | inactive | inactive | inactive | inactive | inactive | inactive | inactive | inactive |  |  |  |  |  |
| N=C1N=C(N)c2cc3ccccc3cc21 | 9.69 µM (active) | 19.3 µM (active) | 12.2 µM (active) | inactive | inactive | inactive | inactive | 35.5 µM [fluorescent] (active) | inactive | 3.06 µM (active) |  |  |  |  |
| CC(=O)SC[C@@H](Cc1ccccc1)C(=O)NCC(=O)OCc1ccccc1 | inactive | inactive | inactive | inactive | inactive |  |  |  |  | inactive | 0.374% [at 18.6 µM] | 0.0221% [at 18.6 µM] | -0.317% [at 18.6 µM] | -1.15% [at 18.6 µM] |
| O=C(Nc1ccc(Oc2ccc(Cl)cc2)c(Cl)c1)c1cc(I)cc(I)c1O | 10.6 µM (active) | inactive | 4.22 µM (active) | inactive | inactive | inactive | inactive | inactive | inactive | 2.37 µM (active) |  |  |  |  |
| NC(=O)NS(=O)(=O)c1ccc(N)cc1 | inactive | inactive | inactive | inactive | inactive | inactive | inactive | inactive | inactive |  |  |  |  |  |
| CCC(C)(C)C1CCCCC1OC(C)=O (configuration not stated) | inactive | inactive | inactive | inactive | inactive | inactive | inactive | inactive | inactive |  |  |  |  |  |
| CO[Si](CCCNc1ccccc1)(OC)OC | inactive | inactive | inactive | inactive | inactive | inactive | inactive | inactive | inactive | inactive |  |  |  |  |
| Cc1cccc2c1cc1ccc3cccc4ccc2c1c34 | 2.49 µM (active) | inactive | inactive | inactive | inactive | inactive | inactive | inactive | inactive |  |  |  |  |  |
| Cc1cc(N)c(S(=O)(=O)O)cc1Cl | inactive | inactive | inactive | inactive | inactive | inactive | inactive | inactive | inactive | inactive |  |  |  |  |
| CSc1ccc(C(=O)c2[nH]c(=O)[nH]c2C)cc1 | inactive | inactive | inactive | inactive | inactive | inactive | inactive | inactive | inactive | inactive |  |  |  |  |
